Of roughly 7,900 targets only a part is listed; those with a hit were picked by preference. About 0.6% of all pairs of compound and target were hits.
Columns and labels:
Test in all cases: log2 fold change, soluble protein after heating vs DMSO (PISA); higher = thermal stabilisation; K562 cells, 10 uM, 30 min; active = over 0.2 and 3.5 SD of the protein, either way, in both replicates (recomputed)
[1] = compound: C#Cc1cccc(Nc2ncnc3cc(OCCOC)c(OCCOC)cc23)c1 [erlotinib]
Method in brief: (§1)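 K562 cells at 2×10^6 cells/mL were given 10 μM compound for 30 min. Aliquots then went through 3 min of heating across 48°C-58°C, were pooled, and were extracted in PBS with 0.5% NP-40 at 4°C, and the supernatant after 21,000xg for 90 min was quantified by TMTpro 16plex LC-MS/MS with channel sums equalised. Thermal stability relative to control samples, from duplicates, is given as log2 fold change.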

[2] = compound: C/C(=N\NC(=O)C1=CC(=CC=C1)S(=O)(=O)N2CCOCC2)/C3=C(C=CC(=C3)Cl)O
Method in brief: as §1

[3] = compound: C1=CC(=C(C=C1Cl)C2=NC3=NC=CN=C3C(=N2)NC4=CC=NC=C4)F
Method in brief: as §1

[4] = compound: C1=CC(=CC=C1C2=NC3=C(N2)C=C(C=C3)C(=O)N)OC4=CC=C(C=C4)Cl
Method in brief: as §1

[5] = compound: C1=CC2=C(C=CC(=C2)/C=C\3/C(=O)NC(=NCC4=CC=CS4)S3)N=C1
Method in brief: as §1

[6] = compound: C1=CC2=NC=CN=C2C=C1/C=C/3\C(=O)NC(=O)S3
Method in brief: as §1

[7] = compound: C1=CC=C(C=C1)C2=NC(=C(N2)C3=CC=NC=C3)C4=CC(=C(C=C4)Cl)O
Method in brief: as §1

[8] = compound: C1=CC=C2C(=C1)C3=NNC4=CC=CC(=C43)C2=O
Method in brief: as §1

[9] = compound: C1CCN(C1)C(=O)NC2=CC=CC(=C2)NC3=NC=C(C(=N3)NCCC4=CN=CN4)Br
Method in brief: as §1

[10] = compound: C1CN(CCC1(CC2=CC=C(C=C2)Cl)N)C3=NC=NC4=C3C=CN4
Method in brief: as §1

[11] = compound: C1COCCN1CCN2C3=CC=CC=C3N=C2NC(=O)C4=CC(=CC=C4)[N+](=O)[O-] [IRAK-1-4 Inhibitor I]
Method in brief: as §1

[12] = compound: C=CC(=O)N1CCC[C@@H](n2nc(-c3ccc(Oc4ccccc4)cc3)c3c(N)ncnc32)C1 [ibrutinib]
Method in brief: as §1

[13] = compound: CC(=O)c1cnc2ccc(-c3cc(Cl)c(O)c(Cl)c3)nc2c1N[C@H]1CC[C@H](CN(C)C)CC1
Method in brief: as §1

[14] = compound: CC(C)(C)Cn1c(N)nc2ccc(-c3[nH]c(C(C)(C)C)nc3-c3ccc(F)cc3)nc21 [ralimetinib]
Method in brief: as §1

[15] = compound: CC(C)(O)CC(=O)NCCn1ccc2ncnc(Nc3ccc(Oc4cccc(C(F)(F)F)c4)c(Cl)c3)c21
Method in brief: as §1

[16] = compound: CC(C)C1=C2N=C(C=C(N2N=C1)NCC3=CC=CC=C3)NCCCCCCN
Method in brief: as §1

[17] = compound: CC(C)C[C@@H](C=O)NC(=O)[C@H](CC(C)C)NC(=O)[C@H](CC(C)C)NC(=O)OCc1ccccc1
Method in brief: as §1

[18] = compound: CC(C)N(C[C@H]1O[C@@H](n2cnc3c(N)ncnc32)[C@H](O)[C@@H]1O)[C@H]1C[C@@H](CCc2nc3cc(C(C)(C)C)ccc3[nH]2)C1 [pinometostat]
Method in brief: as §1

[19] = compound: CC1=C(C(CC(=O)N1)C2=CC=C(C=C2)C(F)(F)F)C(=O)NC3=C(C=C4C(=C3)C=NN4)F
Method in brief: as §1

[20] = compound: CC1=C(C2=C(C=C1)C(=O)C3=CC=CC=C3N2CCCN)C
Method in brief: as §1

Measured: log2 fold change

FECH isoform 2 (UniProt P22830)
Sequence of UniProt P22830 (P22830 whole entry, looked up): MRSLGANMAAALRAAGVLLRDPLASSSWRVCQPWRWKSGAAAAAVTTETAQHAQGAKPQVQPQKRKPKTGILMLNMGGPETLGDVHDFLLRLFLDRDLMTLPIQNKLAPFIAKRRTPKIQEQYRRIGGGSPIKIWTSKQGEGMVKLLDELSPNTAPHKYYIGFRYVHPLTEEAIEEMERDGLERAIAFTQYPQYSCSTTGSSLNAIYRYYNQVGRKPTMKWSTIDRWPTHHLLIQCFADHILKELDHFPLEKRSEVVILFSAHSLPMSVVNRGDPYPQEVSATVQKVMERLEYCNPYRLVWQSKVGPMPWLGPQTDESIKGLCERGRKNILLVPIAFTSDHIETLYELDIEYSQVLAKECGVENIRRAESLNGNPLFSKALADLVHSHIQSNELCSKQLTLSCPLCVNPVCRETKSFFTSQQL
inactive: [1] 0.191 | [2] -0.179 | [3] 0.349 | [4] 0.206 | [5] 0.162 | [6] 0.048 | [7] 0.429 | [8] 0.135 | [9] 0.172 | [10] 0.046 | [11] 0.408 | [12] 0.082 | [13] 0.129 | [14] 0.159 | [15] 0.426 | [17] -0.144 | [18] -0.098 | [19] -0.457 | [20] 0.514
active: [16] -0.691

HDHD2 (UniProt Q9H0R4)
Sequence of UniProt Q9H0R4 (Q9H0R4 whole entry, looked up): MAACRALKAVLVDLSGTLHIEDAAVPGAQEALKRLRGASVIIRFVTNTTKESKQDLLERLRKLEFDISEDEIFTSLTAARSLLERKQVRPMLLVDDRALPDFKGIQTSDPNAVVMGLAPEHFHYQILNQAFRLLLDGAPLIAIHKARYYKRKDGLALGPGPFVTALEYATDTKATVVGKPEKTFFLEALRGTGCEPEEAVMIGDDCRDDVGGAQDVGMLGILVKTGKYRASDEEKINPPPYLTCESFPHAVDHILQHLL
inactive: [1] 0.029 | [2] 0 | [3] 0.133 | [4] 0.009 | [5] 0.013 | [6] 0.046 | [7] -0.015 | [8] -0.018 | [9] -0.009 | [10] 0.037 | [11] 0.007 | [12] -0.019 | [13] 0.021 | [14] -0.006 | [15] -0.168 | [16] 0.024 | [17] -0.037 | [18] -0.018 | [19] -0.025 | [20] 0.003

GTF2B (UniProt Q00403)
Sequence of UniProt Q00403 (Q00403 whole entry, looked up): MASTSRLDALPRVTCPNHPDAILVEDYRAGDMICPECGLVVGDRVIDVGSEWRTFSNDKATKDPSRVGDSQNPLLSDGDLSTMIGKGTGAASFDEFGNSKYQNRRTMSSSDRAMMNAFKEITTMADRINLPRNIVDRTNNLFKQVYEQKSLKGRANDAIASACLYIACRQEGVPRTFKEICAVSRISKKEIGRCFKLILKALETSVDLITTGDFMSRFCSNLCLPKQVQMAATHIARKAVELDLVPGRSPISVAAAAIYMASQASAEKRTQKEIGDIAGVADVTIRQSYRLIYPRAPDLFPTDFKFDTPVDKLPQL
inactive: [1] 0.069 | [2] 0.136 | [3] 0.048 | [4] -0.035 | [5] 0.149 | [6] 0.027 | [7] -0.033 | [8] 0.01 | [9] -0.065 | [10] -0.046 | [11] -0.063 | [12] -0.064 | [13] -0.023 | [14] 0.044 | [15] -0.215 | [16] -0.125 | [17] 0.068 | [18] 0 | [19] -0.026 | [20] 0.07

GSR (UniProt P00390)
Sequence of UniProt P00390 (P00390 whole entry, looked up): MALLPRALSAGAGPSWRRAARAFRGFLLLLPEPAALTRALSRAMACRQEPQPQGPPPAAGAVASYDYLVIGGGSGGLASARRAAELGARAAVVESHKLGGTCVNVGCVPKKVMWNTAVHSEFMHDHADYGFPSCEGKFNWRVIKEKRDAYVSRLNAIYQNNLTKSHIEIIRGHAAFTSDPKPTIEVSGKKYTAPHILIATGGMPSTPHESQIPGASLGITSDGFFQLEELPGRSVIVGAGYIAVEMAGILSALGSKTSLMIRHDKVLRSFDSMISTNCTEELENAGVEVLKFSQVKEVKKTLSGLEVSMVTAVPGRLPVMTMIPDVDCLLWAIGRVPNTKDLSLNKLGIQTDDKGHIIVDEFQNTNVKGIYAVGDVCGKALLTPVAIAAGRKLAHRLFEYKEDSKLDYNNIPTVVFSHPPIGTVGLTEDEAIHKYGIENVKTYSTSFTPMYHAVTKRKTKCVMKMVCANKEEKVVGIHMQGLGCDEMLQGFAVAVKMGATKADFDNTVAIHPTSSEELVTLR
inactive: [1] -0.099 | [2] 0.021 | [3] 0.071 | [4] 0.067 | [5] 0.023 | [6] 0.007 | [7] -0.026 | [8] -0.017 | [9] 0.011 | [10] 0.054 | [11] 0.037 | [12] -0.005 | [13] -0.011 | [14] -0.021 | [15] -0.015 | [16] 0.082 | [17] 0.023 | [18] -0.05 | [19] -0.005 | [20] -0.003

GLUD1 (UniProt P00367)
Sequence of UniProt P00367 (P00367 whole entry, looked up): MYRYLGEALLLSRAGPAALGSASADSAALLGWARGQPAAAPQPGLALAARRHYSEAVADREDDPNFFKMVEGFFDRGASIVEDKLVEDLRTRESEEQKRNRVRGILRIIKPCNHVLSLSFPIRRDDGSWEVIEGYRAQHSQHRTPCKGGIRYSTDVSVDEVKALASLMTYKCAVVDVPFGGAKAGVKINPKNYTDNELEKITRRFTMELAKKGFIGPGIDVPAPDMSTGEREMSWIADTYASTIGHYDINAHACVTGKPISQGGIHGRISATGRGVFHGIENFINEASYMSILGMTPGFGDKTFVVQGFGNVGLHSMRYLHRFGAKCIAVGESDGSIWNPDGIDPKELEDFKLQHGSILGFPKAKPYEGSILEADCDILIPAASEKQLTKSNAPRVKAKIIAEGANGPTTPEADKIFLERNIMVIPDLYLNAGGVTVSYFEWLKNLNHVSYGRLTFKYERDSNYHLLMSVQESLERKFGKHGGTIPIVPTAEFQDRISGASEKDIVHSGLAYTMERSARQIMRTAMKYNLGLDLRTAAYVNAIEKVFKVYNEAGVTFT
inactive: [1] 0.068 | [2] -0.009 | [3] 0.051 | [4] 0.026 | [5] 0.039 | [6] -0.018 | [7] -0.033 | [8] 0 | [9] 0.05 | [10] -0.027 | [11] 0.02 | [12] 0.04 | [13] 0.068 | [14] 0.023 | [15] -0.038 | [16] -0.049 | [17] 0.012 | [18] 0.023 | [19] -0.076 | [20] 0.125

HEXB (UniProt P07686)
Sequence of UniProt P07686 (P07686 whole entry, looked up): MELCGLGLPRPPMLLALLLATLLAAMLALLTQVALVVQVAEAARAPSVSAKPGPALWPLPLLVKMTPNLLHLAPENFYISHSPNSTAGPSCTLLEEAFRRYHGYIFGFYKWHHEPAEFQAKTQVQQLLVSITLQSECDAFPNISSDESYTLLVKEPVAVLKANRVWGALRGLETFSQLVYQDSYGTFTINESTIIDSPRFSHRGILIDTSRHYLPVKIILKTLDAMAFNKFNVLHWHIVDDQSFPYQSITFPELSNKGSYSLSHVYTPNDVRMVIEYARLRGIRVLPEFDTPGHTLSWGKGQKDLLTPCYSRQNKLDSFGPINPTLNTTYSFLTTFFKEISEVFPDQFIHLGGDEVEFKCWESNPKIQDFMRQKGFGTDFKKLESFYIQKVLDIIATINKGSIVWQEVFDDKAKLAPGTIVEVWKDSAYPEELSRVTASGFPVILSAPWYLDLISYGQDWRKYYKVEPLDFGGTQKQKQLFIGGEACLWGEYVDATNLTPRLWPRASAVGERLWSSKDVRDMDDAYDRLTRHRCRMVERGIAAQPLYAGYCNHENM
inactive: [1] -0.004 | [2] 0.002 | [3] 0.01 | [4] 0.003 | [5] -0.002 | [6] 0.017 | [7] 0.017 | [8] -0.01 | [9] 0.008 | [10] 0.026 | [11] 0.06 | [12] 0.004 | [13] 0.003 | [14] -0.068 | [15] -0.004 | [16] -0.14 | [17] 0.003 | [18] -0.025 | [19] -0.015 | [20] -0.03

FASTKD1 (UniProt Q53R41)
Sequence of UniProt Q53R41 (Q53R41 whole entry, looked up): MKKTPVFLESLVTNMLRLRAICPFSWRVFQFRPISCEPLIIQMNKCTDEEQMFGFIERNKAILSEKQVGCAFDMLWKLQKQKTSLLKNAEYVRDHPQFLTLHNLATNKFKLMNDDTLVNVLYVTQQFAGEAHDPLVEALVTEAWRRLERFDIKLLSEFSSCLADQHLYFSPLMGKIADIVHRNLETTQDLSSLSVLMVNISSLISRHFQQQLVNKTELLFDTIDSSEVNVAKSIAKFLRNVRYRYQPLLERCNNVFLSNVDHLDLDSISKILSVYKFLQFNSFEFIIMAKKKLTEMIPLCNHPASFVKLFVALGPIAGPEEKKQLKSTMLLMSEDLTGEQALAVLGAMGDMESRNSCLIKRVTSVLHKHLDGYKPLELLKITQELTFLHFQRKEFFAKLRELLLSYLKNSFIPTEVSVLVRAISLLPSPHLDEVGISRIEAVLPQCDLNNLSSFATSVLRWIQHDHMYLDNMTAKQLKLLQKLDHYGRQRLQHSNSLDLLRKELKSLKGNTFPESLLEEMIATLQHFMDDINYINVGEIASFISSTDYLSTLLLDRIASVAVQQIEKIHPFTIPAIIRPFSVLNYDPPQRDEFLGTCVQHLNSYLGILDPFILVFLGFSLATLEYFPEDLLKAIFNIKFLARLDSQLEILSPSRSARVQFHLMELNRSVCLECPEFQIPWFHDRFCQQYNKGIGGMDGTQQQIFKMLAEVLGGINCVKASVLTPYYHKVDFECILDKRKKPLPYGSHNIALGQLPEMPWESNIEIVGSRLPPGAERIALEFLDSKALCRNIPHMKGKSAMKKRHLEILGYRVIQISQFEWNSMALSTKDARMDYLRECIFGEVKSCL
inactive: [1] 0.207 | [2] 0.219 | [3] 0.142 | [4] -0.051 | [5] -0.072 | [6] -0.033 | [7] 0.281 | [8] 0.093 | [9] -0.108 | [10] -0.014 | [11] 0.016 | [12] -0.186 | [13] -0.043 | [14] 0.013 | [15] -0.316 | [16] -0.047 | [17] 0.116 | [18] 0.038 | [19] -0.345 | [20] 0.2

FBXO42 (UniProt Q6P3S6)
Sequence of UniProt Q6P3S6 (Q6P3S6 whole entry, looked up): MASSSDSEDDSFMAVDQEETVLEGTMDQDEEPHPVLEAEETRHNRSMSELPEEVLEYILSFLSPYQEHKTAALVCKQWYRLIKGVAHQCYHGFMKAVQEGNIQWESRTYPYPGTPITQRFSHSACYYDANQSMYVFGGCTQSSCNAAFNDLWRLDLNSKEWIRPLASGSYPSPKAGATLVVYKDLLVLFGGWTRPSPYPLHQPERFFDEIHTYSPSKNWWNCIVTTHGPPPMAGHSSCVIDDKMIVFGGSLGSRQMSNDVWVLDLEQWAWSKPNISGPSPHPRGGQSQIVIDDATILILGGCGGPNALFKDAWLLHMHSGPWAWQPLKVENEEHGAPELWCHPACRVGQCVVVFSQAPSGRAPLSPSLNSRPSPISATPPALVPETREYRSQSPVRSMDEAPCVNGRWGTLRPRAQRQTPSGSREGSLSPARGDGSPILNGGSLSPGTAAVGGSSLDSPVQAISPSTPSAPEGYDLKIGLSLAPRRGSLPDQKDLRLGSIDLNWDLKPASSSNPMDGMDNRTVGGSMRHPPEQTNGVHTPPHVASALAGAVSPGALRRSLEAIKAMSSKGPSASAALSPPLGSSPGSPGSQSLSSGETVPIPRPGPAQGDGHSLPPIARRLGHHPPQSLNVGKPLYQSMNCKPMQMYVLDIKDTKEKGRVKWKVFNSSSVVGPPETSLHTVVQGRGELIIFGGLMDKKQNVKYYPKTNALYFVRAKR
inactive: [1] 0.026 | [2] -0.006 | [3] -0.002 | [4] 0.025 | [5] 0.025 | [6] 0.055 | [7] 0.051 | [8] -0.006 | [9] -0.05 | [10] -0.024 | [11] -0.103 | [12] -0.009 | [13] -0.108 | [14] -0.064 | [15] -0.093 | [16] -0.169 | [17] 0.011 | [18] -0.051 | [19] -0.038 | [20] 0.086
